# DRD3 agonist = qHTS of D3 Dopamine Receptor Agonist: qHTS; 410,000 tested, 0.58% active; D(3) dopamine receptor (Homo sapiens), P35462; max activation, %; D3R DiscoveRx beta-arrestin cells, luminescence, 90 min; in the data active means max activation above about 30%; further: 0% is about no effect
# Target sequence (P35462 whole entry, looked up): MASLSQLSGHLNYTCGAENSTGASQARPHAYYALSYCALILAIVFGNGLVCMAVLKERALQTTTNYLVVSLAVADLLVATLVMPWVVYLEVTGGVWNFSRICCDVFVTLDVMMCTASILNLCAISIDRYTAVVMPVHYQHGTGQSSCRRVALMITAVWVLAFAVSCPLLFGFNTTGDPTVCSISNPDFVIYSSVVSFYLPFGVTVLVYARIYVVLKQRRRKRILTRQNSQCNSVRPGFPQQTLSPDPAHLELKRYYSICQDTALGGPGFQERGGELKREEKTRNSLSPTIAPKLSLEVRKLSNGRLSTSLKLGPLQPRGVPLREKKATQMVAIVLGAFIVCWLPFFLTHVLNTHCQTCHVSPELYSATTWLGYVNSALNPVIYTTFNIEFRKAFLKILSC
#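 Agonist-mode cell screen: cells plated at 1500/well and incubated overnight at 37 °C, then exposed to library compounds for 90 min at 37 °C. Detection reagent was added for 30–60 min at room temperature, and luminescence was read.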
# DRD3 antagonist = qHTS of D3 Dopamine Receptor Antagonist: qHTS; 360,000 tested, 2.5% active; AID 652054, 2013; max response, negative = inhibition, %; D3R cells, DiscoveRx beta-arrestin luminescence, antagonist mode; hits give low values; D(3) dopamine receptor (Homo sapiens), P35462; in the data active means max response below about -50%; inconclusive means no clear call, values can overlap the other calls; further: on the % scale 0 is the no-effect control and ±100 the full control effect
#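 Cells expressing the human receptor were seeded at 1500 cells/well, incubated overnight at 37 degrees C in 5% CO2, then exposed to library compounds with dopamine controls for 90 minutes at 37 degrees C before luminescent detection.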
# uPA surface inh = qHTS for Inhibitors of Cell Surface uPA Generation; Potency, µM (series often up to 38.3 µM), without a hit: at the top dose activity change, negative = inhibition, most hits filed as inhibitors; cell surface uPA generation assay, qHTS; 330,000 tested, 0.31% active; active means well fitted inhibition curve with a large enough effect; inconclusive means small, poorly fitted or top-dose-only effect; inactive means no such curve, though single readings can be large or run the other way; tested in mouse RAW 264.7 cells; further: potency means the concentration at half of the fitted maximal effect; on the % scale 0 is the no-effect control and ±100 the full control effect; nearly all actives have a fitted effect of over 55% in size
# RGS4 inhibitor = Inhibitors of Regulator of G Protein Signaling (RGS) 4: qHTS; Regulator of G-protein signaling 4 (Homo sapiens), P49798; Transcreener GDP fluorescence polarization, RGS4-accelerated GTP hydrolysis; Potency, µM (doses to about 114 µM), inactives show at the top dose activity change, negative = inhibition, actives largely listed as inhibitors; 390,000 tested, 0.039% active; active means well fitted inhibition curve with a large enough effect; inconclusive means small, poorly fitted or top-dose-only effect; inactive means no such curve, though single readings can be large or run the other way; further: potency means the concentration at half of the fitted maximal effect; on the % scale 0 is the no-effect control and ±100 the full control effect; nearly all actives have a fitted effect of over 75% in size
# Target sequence (P49798 whole entry, looked up): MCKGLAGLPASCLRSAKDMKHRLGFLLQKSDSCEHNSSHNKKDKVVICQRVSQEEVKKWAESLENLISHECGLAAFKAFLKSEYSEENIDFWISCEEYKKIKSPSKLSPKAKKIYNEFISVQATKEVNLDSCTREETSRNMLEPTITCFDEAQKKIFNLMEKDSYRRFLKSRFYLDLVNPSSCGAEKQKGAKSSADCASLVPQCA
#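 MLSMR compounds (23 nl, pin-transferred) preincubated 10 min at room temperature with a 500nM (2x) first reagent, then RGS4 at 900nM (2x) plus Transcreener GDP mix added; fluorescence polarization (620/688 nm) read before and after 90 min at 30 °C.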
# * marks the source's active call; other numbers are inactive results; ? = inconclusive; nt = no result shown; [ ] = remark or other dose. Sampled rows, rich in hits. Any-hit rate of the full collection: about 3.1%.
SMILES,DRD3 agonist,DRD3 antagonist,uPA surface inh,RGS4 inhibitor
CCCN1CCc2c(sc(NC(=O)Cc3ccc(F)cc3)c2C(N)=O)C1,-19,-59*,-2%,21%
CCCCc1ccc(-n2nc3cc(C)c(NC(=O)c4ccc(C#N)cc4F)cc3n2)cc1,2,nt,nt,-7%
Cn1cc(Cl)c(-c2n[nH]c(=S)n2-c2ccc(F)cc2)n1,-1,14,-2%,6%
COc1cc(OC)c(CN2CCN(c3ccc(F)cc3)CC2)cc1Br,-12,-74*,nt,-16%
Cc1ccc(C)c(Nc2cc(C)nc(-c3ccccc3O)n2)c1,6,34,7.1µM*,-8%
COc1ccc(CCNC(=O)c2c(O)c3ccccc3n(C)c2=O)cc1,37*,6,0%,-1%
CC(C)Oc1ccc(C(=O)N/N=C/c2ccc(-c3ccc(S(=O)(=O)Nc4ncccn4)cc3)o2)cc1,5,-55*,3%,-7%
O=C(C1CCCN(Cc2ccccc2C(F)(F)F)C1)N1CCCCC1 (configuration not stated),1,-88*,2%,-2%
Cc1ccc2c(c1)/C(=N/OS(=O)(=O)c1ccccc1)CCS2,-1,12,-1%,-13%
CCOc1ccc(Cl)cc1-c1cc(C(=O)NCC2CCCCC2)[nH]n1,-20,?,nt,nt
O=C(/C=C/c1ccc(F)cc1)N1CCN(Cc2ccccc2)CC1,-20,-69*,5%,-22%
Cn1c(=O)c(-c2ccccc2)cc2ccccc21,47*,4,3%,-17%
CC(C)NC(=O)COc1coc(CN2CCN(c3ccccc3)CC2)cc1=O,1,-62*,11%,6%
C=CCc1cc(Cl)ccc1OCCN(C)C,-55,-55*,nt,33%
COc1ccc(/C=C2\CCc3ccccc3C2=O)cc1Cn1nc(C)cc1C,1,-79*,-9%,-16%
CN(C)[C@@H](CO)c1nnc([C@H](Cc2ccc(O)cc2)NC(=O)C2CCNCC2)o1,0,7,11%,3%
CCC(c1nnnn1Cc1ccccc1)N1CCN(C/C=C/c2ccccc2)CC1 (configuration not stated),-8,-99*,nt,nt
COc1cc(NC(=O)c2nnn(CC(=O)Nc3cc(C)ccc3C)c2N)cc(OC)c1,0,nt,nt,-3%
COc1ccc(-n2nnnc2C(c2ccccc2)N2CCN(C/C=C/c3ccccc3)CC2)cc1 (configuration not stated),-13,-118*,nt,nt
CC(Oc1cc2oc(=O)c3c(c2cc1Cl)CCC3)C(=O)N1C[C@H]2C[C@@H](C1)c1cccc(=O)n1C2 (some centres not stated),-33,-26,-4%,-18%
CC(=O)Oc1ccc(C(=O)Nc2ccccc2C(=O)N2CCCC2)cc1,7,-8,1%,38%
CC(NCC(=O)NC(=O)NCCC1=CCCCC1)c1ccc(S(N)(=O)=O)cc1 (configuration not stated),3,3,8%,18%
O=C(Cn1nc2ccccc2n1)N/N=C/c1cc(Cl)cc([N+](=O)[O-])c1O,-16,-83*,-1%,11%
CCC(C)NC(=O)c1cc2cc(S(=O)(=O)N3CCCCC3)ccc2n1C (configuration not stated),9,nt,nt,-21%
CCOc1ccc(NC(=S)N2CCCN(Cc3cccc(Cl)c3)C2)cc1,-13,-74*,-3%,-2%
SMILES,DRD3 agonist,DRD3 antagonist,uPA surface inh,RGS4 inhibitor
O=S(=O)(Nc1c(S(=O)(=O)c2ccccc2)c2nc3ccccc3nc2n1C1CCCCC1)c1ccccc1,6,-70*,-8%,?
S=c1[nH]nc(COc2ccc3ccccc3c2)o1,0,-62*,5%,-22%
CCc1ccc(NC(=O)c2sc3nc(C)cc(C)c3c2NC(=O)c2ccccc2)cc1,-3,nt,nt,12%
Cn1c(=O)c2ccccc2n2c(CCC(=O)N3CCN(c4cccc(Cl)c4)CC3)nnc12,2,nt,nt,-4%
COc1ccc(C(CNC(=O)c2oc3ccc(F)cc3c2C)N2CCCCC2)cc1 (configuration not stated),-23,-104*,-9%,-13%
COc1ccc(NC(=O)Nc2nnc(N(C)C3CCCCC3)s2)c(OC)c1,1,nt,nt,10%
Cc1ccc2c(c1)COc1c3ccc(C(=O)N4CCCCC4)cc3nn1-2,9,12,-14%,-10%
Cc1ccc(C)c(N2CCN(C(=O)CN3C(=O)COc4ccc(S(=O)(=O)N5CCCC5)cc43)CC2)c1,-4,nt,nt,11%
CCOC(=O)COc1ccc2ccccc2c1/C=C/[N+](=O)[O-],-7,-52*,-21%,?
CNc1nc(NCc2ccccc2)c2sccc2n1,6,7,nt,nt
C=C1C(O)[C@@H]2O[C@]3(CC[C@H](/C=C/C(C)[C@@H]4CC(C)=CC5(O[C@H](C[C@@](C)(O)CO)CCC5O)O4)O3)CC[C@H]2O[C@@H]1C(O)CC(C)[C@H]1OC2(CCCCO2)CCC1C (some centres not stated),-29,-78*,?,-3%
C/C=C1\NC(=O)[C@H]2CSSCC/C=C/[C@H](CC(=O)N[C@H](C(C)C)C(=O)N2)OC(=O)C(C(C)C)NC1=O (some centres not stated),-2,nt,nt,nt
CCC(=O)Nc1cccc(-c2ccc(N3CCCCC3)nn2)c1,-5,-13,0.89µM*,21%
COc1ccc(N2CCN(CC(O)COc3c(OC)cccc3OC)CC2)cc1 (configuration not stated),-4,-28,6%,-19%
Brc1ccccc1OCCNCc1ccccc1,4,-71*,0%,-14%
COc1ccccc1Nc1nc(-c2sc(NC(=O)C(C)(C)C)nc2C)cs1,1,16,5.6µM*,-5%
CCOC(=O)N1CCN(CC(=O)Nc2c(C(=O)OC)[nH]c3ccccc23)CC1,8,9,-22%,11%
COc1ccc(/C=C/C(=O)Nc2nc(-c3cccs3)ns2)cc1,5,nt,nt,8%
Cc1ccc(O)c(N=CC2=C(O)c3ccccc3C2=O)c1,-12,-54*,-7%,?
CCCN(C)C1CN(Cc2cn(Cc3ccccc3)nn2)S(=O)(=O)C1 (configuration not stated),-3,-3,nt,nt
CCc1ccc(-n2c3nc(=O)[nH]c(=O)c-3cc3c(C)nn(-c4ccccc4)c32)cc1,4,nt,nt,10%
O=C(Nc1ccc(Cl)cn1)c1cccc(S(=O)(=O)N2CCCC2)c1,8,8,-7%,-8%
CCCN1Cc2cccc(C(=O)Nc3ccc(C(C)=O)cc3)c2C1=O,-3,nt,nt,29%
O=S(=O)(c1ccc(F)cc1)N1CCN(Cc2cc3c(cc2Br)OCCO3)CC1,-16,-1,17%,-6%
COc1cccc(-n2c(SCC(=O)N3CCc4ccccc43)nc3c([nH]c4ccccc43)c2=O)c1,5,nt,nt,17%
CCn1c(C(=O)OC)cc2c1ccn2-c1ccc(F)cc1,4,-77*,-4%,-57%[11.4 µM]
CC(C)OCCCNC(=O)CN1C(=O)c2cccnc2Sc2ccccc21,3,nt,nt,6%
CC1SCCN1S(=O)(=O)c1ccc2ccccc2c1 (configuration not stated),0,-59*,21%,-27%

# Source: PubChem BioAssay
